# PI5P4Ka inh: inhibitors of human PI5P4K alpha; P48426; PI5P4Kalpha enzyme, ADP-Glo luminescence, 60 min; stronger effect = lower value; 1.2% of 330,000 active; max response, %; active means max response of -50% or lower; inconclusive means between -30% and -50%; inactive means -30% or higher; further: value at the top dose of about 77 µM; on the % scale 0 is the no-effect control and ±100 the full control effect
#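 qHTS, 1536-well: enzyme/substrate mix, compound by pin tool, 5 microM ATP final; RT 60 min; ADP-Glo reagents 1 (45 min) then 2 (30 min); luminescence.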
# BAZ2B block: inhibitors of human BAZ2B bromodomain. Q9UIF8. AlphaScreen BAZ2B-H3K14Ac peptide displacement. Potency, µM (top dose mostly 114 µM), inactives show top-dose activity change, negative = inhibition, usual class: inhibitors. 4.4% of 360,000 active; further: potency means the concentration at half of the fitted maximal effect; on the % scale 0 is the no-effect control and ±100 the full control effect; nearly all actives have a fitted effect of over 60% in size
#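 Multi-concentration screen (max 110 uM) measuring displacement of acetylated histone H3 peptide from BAZ2B by AlphaScreen, using 50 nM protein, 50 nM peptide and 10 ug/mL streptavidin donor plus Ni-chelate acceptor beads.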
# G9a block: G9a (human) methyltransferase inhibition; Q96KQ7; G9a H3K9 monomethylation, AlphaScreen, 2 h; Potency, µM (top dose mostly 102 µM), inactives show at the highest dose activity, negative = inhibition, actives largely listed as inhibitors; 8.8% of 350,000 active; further: potency means the concentration at half of the fitted maximal effect; on the % scale 0 is the no-effect control and ±100 the full control effect; nearly all actives have a fitted effect of over 75% in size
#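 Enzyme 20 nM + cpd, 15 min RT; add b-H3K9 pep 500 nM / SAM 20 uM; 2 h RT; anti-H3K9me1 Ab 0.5 ug/mL + SA donor / anti-rabbit acceptor beads 20 ug/mL each, 10 min; AlphaScreen read.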
# HP1b chromo inh: blocks HP1-beta chromodomain binding to methylated histone tails; P83916; AlphaScreen HP1-beta / biotin-H3K9me3 peptide binding; Potency, µM (series often up to 114 µM), for inactives: at the highest dose activity change, negative = inhibition, usual class: inhibitors; 0.56% of 390,000 active; AID 540317; further: potency means the concentration at half of the fitted maximal effect; nearly all actives have a fitted effect of over 70% in size
# Target sequence (P83916 whole entry, looked up): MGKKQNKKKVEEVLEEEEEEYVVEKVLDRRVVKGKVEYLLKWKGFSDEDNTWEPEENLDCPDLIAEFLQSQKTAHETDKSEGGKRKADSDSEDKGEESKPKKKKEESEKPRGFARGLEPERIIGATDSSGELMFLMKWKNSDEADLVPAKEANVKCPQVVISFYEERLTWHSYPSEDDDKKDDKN
#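 AlphaScreen: HP1-beta (50 nM) preformed 30 min with biotin-H3(1-18)K9me3 peptide (50 nM) in PBS pH 7.4, 0.01% Tween-20. Compound added for 30 min at RT, then streptavidin donor/nickel chelate acceptor beads (10 ug/mL) for 30 min.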
# JMJD2A Tudor inh: blocks the human JMJD2A Tudor domain. Potency, µM (highest dose often 114 µM), for inactives: at the highest dose activity change, negative = inhibition, most hits filed as inhibitors. AlphaScreen JMJD2A-Tudor / H3K4me3 peptide binding. O75164. 4.4% of 390,000 active. AID 504339; further: potency means the concentration at half of the fitted maximal effect; on the % scale 0 is the no-effect control and ±100 the full control effect; nearly all actives have a fitted effect of over 50% in size
# L3MBTL1 inh: inhibitors of human L3MBTL1; AlphaScreen L3MBTL1–H3K9me1 peptide binding; Potency, µM (series often up to 57.1 µM), without a hit: top-dose activity, negative = inhibition, usual class: inhibitors; 0.66% of 230,000 active; AID 485360; further: potency means the concentration at half of the fitted maximal effect; on the % scale 0 is the no-effect control and ±100 the full control effect; nearly all actives have a fitted effect of over 60% in size
#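 AlphaScreen proximity signal between nickel-chelate acceptor and streptavidin donor beads (final 10 ug/mL) reports binding of 50 nM L3MBTL1 to 75 nM biotin-H3 K9me1 peptide; complex incubated with compounds 30 min at room temperature; cefsulodin titration as control.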
# JMJD2E inh-1: JMJD2E demethylase inhibition by 8HQ compounds; AID 493212; JMJD2E demethylase, FDH-coupled NADH fluorescence; Potency, µM (series often up to 57 µM), inactives show at the highest dose activity, negative = inhibition, most hits filed as inhibitors; shares compounds with BAZ2B block; 89% of 130 active
# JMJD2E inh-2: JMJD2E (human) demethylase inhibition, confirmation; shares compounds with JMJD2A Tudor inh; AID 2677; 93% of 140 active; Recombinant JMJD2E, FDH-coupled NADH fluorescence (FDH is formaldehyde dehydrogenase); Potency, µM (series often up to 56.8 µM), for inactives: top-dose activity change, negative = inhibition, most hits filed as inhibitors
# FDH counter: counter-screen for JMJD2E inhibitors: Pseudomonas putida formaldehyde dehydrogenase; 10% of 140 active; shares compounds with JMJD2A Tudor inh; Potency, µM (titrated, usually from 56.7 µM), for inactives: at the top dose activity, negative = inhibition, actives largely listed as inhibitors; FDH enzyme assay, NADH fluorescence kinetic
# Target sequence (P46154 whole entry, looked up): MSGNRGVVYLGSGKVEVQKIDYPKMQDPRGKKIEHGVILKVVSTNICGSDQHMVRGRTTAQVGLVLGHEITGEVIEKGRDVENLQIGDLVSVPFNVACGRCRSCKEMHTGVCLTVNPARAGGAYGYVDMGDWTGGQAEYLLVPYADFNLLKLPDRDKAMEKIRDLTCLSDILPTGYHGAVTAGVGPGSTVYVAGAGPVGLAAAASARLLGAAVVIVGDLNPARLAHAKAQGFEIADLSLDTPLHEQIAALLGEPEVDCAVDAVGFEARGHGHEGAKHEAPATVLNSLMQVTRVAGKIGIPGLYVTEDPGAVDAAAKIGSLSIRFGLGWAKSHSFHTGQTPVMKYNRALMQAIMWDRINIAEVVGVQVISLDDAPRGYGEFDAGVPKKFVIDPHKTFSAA
# JMJD2E MS inh: human KDM4E demethylase inhibition | recombinant JMJD2E demethylation, MALDI-TOF-MS | 90% of 45 active | Potency, µM, usual class: inhibitors | shares compounds with JMJD2A Tudor inh;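 active means compounds whose IC50 for blocking JMJD2E demethylation is below 100 µM; inconclusive means dose dependent effect but IC50 above 100 µM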
# * marks the source's active call; other numbers are inactive results; ? = inconclusive; . = not tested or not shown; [ ] = dose if it differs, or a comment. Only some compounds are listed: those with a hit (about 11% of all), similar ones and a draw of the others. Unless noted, the call rests on the fitted dose curve; in most records, active means well fitted inhibition curve with a large enough effect; inconclusive means small, poorly fitted or top-dose-only effect; inactive means no such curve, though single readings can be large or run the other way.
SMILES,PI5P4Ka inh,BAZ2B block,G9a block,HP1b chromo inh,JMJD2A Tudor inh,L3MBTL1 inh,JMJD2E inh-1,JMJD2E inh-2,FDH counter,others
O=[N+]([O-])c1ccccc1NCc1ccc(O)c2ncccc12,.,.,.,.,?,.,4.5µM*,10µM*,-27%,JMJD2E MS inh=12*
CCOc1ccc(OCC)c(S(=O)(=O)N2CCN(c3cccc(C)c3C)CC2)c1,.,-5%,12%[59 µM],40%,0%,.,.,.,.,
CN1CCN(c2cc(-c3cc(O)c4ncccc4c3)ccn2)CC1,.,7.9µM*,1%[12.7 µM],19%,25µM*,28µM*,16µM*,16µM*,-9%,
CC(Sc1ncn[nH]1)C(=O)NCc1ccccc1 (centres undefined),2,0%,39%,22%,-12%,.,.,.,.,
Oc1c(CNc2ccccc2)cc(COCc2ccccc2)c2cccnc12,.,50µM*,-36%[12.7 µM],21%,-17%,?,11µM*,7.9µM*,-9%,
COC(=O)c1c(NC(=O)COC(=O)c2ccc(Cl)cc2[N+](=O)[O-])sc2c1CCCCC2,1,-12%,8%[59 µM],21%,-14%,1%,.,.,.,
COC(=O)c1ccc(OC(C)=O)c2ncccc12,.,.,.,.,.,.,13µM*,14µM*,-18%,
Cc1cc(NCCCn2ccnc2)n2nc(C)c(-c3ccccc3)c2n1,.,?,-41%[59 µM],0%,?,.,.,.,.,
COCCSc1nnc(NS(=O)(=O)Cc2ccccc2)s1,.,-22%,?,10%,-8%,.,.,.,.,
Cc1cc(C)c2nc(N(Cc3cccnc3)C(=O)c3ccc(S(=O)(=O)N(C)C)cc3)sc2c1,.,-15%,8%[59 µM],5%,-16%,.,.,.,.,
CN1CCN(C(=O)c2cccc(-c3cc(O)c4ncccc4c3)c2)CC1,.,13µM*,-3%[12.7 µM],51%,50µM*,32µM*,16µM*,16µM*,-18%,
Cc1cccc(NC(=O)CSc2cn(CC(=O)N3CCCCCC3)c3ccccc23)c1,.,-28%,-30%[59 µM],36%,-5%,.,.,.,.,
Cc1nn(-c2ccc(N3CCOCC3)nn2)c(C)c1CCC(=O)NCc1ccc(OC(C)C)cc1,.,-19%,10%[59 µM],32%,4%,.,.,.,.,
Brc1cc(Br)cc(CN2CCSCC2)c1,0,18%,.,54%,5%,20%,.,.,.,
O=C(CN1CCN(Cc2ccc(F)cc2Cl)C1=O)NCCc1ccccc1,-14,12%,?,26%,-30%,.,.,.,.,
Oc1cccc2cc(Nc3ccccc3)cnc12,.,.,.,.,.,.,10µM*,10µM*,-18%,
Oc1cc(Nc2ccccc2)cc2cccnc12,.,?,19%[12.7 µM],17%,?,-10%,?,?,-18%,
Oc1cccc2cc(N3CCCC3)cnc12,.,.,.,.,.,.,18µM*,18µM*,-9%,
CCCCn1c(N)c(N(CCOC)C(=O)c2cc(-c3ccccc3)nc3ccccc23)c(=O)[nH]c1=O,7,-5%,-9%[59 µM],25%,-10%,3%,.,.,.,
Oc1ccc(CNc2cccc(C(F)(F)F)c2)c2cccnc12,.,22µM*,1.4µM*,.,.,13µM*,7.9µM*,7.9µM*,-36%,
Oc1ccc(CNc2cccnc2)c2cccnc12,.,.,.,.,22µM*,.,6.5µM*,13µM*,-18%,JMJD2E MS inh=26*
Oc1cc(-c2cccnc2)cc2cccnc12,.,3.2µM*,28%[12.7 µM],61%,25µM*,7.9µM*,5.6µM*,5.6µM*,-27%,
CCc1ccc(CSc2nc(-c3ccccc3OC)nc3c2Cc2c(CO)cnc(C)c2O3)cc1,.,-29%,-22%[59 µM],32%,-11%,.,.,.,.,

# Screens (PubChem)
